The results in this text go back to PubChem BioAssay.

Values joined by “and” are separate entries in the source; they are usually repeats but may differ in a detail not shown here. Identical values can stand only once. Records with an inconclusive call do not appear. Active and inactive are the calls of the source. Unless noted, no stated cut-off is given here; in the data, active means parasite load remaining mostly below about 12% (no sharp cut-off); inactive means mostly above about 10%.

The target in test [1] is ATP-dependent translocase ABCB1 (Homo sapiens) (UniProt P08183). Nature of the test: MDR1 (ABCB1) efflux transporter inhibition, cell-based (AID 377; in the data active means fluorescence slope change above about 50%). As to conditions: MDR1-expressing cells, fluorescent substrate accumulation slope; stronger effect = higher value; concentration not given here.
Test [2] in a line: growth inhibition of DIPG glioma cells, dose response, cell-based, SU-DIPG-XIII, MIPE5.0, CellTiter-Glo, qHTS (AID 1347064; cut-off not given, nearly all actives have AC50 up to about 23 µM). The note with it: SU-DIPG-XIII viability, CellTiter-Glo ATP luminescence. On the technique in general: ATP-based viability assays read luminescence as a measure of living cells.
A short description of test [3]: viability loss in pontine glioma line – cell-based, SU-DIPG-XXV, MIPE5.0, CellTiter-Glo, qHTS, dose response (AID 1347065; cut-off not given, nearly all actives have AC50 up to about 26 µM;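 further: cells exposed to compound for 48 hours before ATP readout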). The note with it: CellTiter-Glo ATP luminescence.
Test [4] is described as follows: liver-stage malaria parasite growth inhibition, primary screen, cell-based, HepG2, luciferase luminescence, HepG2 viability (AID 624349).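 Further: 100% = mean of DMSO negative control wells on the same plate.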 As to conditions: P. berghei liver stage in HepG2, luciferase luminescence, concentration not given here; parasite load remaining: stronger effect = lower value; viability: measured here: HepG2 viability without parasites.

Chain of ATP-dependent translocase ABCB1 (Homo sapiens) (P08183 whole entry, looked up): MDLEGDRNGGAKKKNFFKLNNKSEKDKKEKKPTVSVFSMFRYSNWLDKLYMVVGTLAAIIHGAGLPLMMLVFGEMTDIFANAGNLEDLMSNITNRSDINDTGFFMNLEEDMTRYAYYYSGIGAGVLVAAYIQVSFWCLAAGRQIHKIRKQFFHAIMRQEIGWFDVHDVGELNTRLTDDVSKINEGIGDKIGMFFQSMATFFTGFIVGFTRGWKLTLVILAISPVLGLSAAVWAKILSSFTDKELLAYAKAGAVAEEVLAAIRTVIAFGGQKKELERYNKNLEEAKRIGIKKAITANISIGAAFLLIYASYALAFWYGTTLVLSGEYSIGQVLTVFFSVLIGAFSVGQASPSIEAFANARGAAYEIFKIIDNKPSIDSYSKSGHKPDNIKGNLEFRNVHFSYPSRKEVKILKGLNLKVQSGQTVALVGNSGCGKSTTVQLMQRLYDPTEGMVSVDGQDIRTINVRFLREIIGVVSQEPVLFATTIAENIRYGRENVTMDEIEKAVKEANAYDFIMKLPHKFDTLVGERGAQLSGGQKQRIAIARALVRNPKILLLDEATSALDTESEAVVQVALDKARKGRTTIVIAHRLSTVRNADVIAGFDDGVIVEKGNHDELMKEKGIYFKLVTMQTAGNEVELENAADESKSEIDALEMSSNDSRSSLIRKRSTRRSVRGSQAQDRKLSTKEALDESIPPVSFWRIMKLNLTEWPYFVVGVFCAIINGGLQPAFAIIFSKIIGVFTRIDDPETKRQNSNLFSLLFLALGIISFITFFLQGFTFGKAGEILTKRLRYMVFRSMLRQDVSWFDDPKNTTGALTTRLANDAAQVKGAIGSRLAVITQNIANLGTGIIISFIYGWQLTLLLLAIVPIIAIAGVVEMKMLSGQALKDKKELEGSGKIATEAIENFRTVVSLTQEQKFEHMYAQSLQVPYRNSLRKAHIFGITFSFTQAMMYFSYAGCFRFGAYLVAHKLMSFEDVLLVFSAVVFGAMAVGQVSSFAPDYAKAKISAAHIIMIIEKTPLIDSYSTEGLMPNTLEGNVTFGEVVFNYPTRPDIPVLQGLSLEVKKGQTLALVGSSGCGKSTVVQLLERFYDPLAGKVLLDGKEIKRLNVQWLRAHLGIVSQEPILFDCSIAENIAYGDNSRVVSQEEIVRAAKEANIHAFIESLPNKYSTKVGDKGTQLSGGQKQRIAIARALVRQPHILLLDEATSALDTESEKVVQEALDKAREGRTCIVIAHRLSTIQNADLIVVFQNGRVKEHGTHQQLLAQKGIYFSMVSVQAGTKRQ

For the compound `CCCNCC(O)COc1ccccc1C(=O)CCc1ccccc1` (centres undefined), the fluorescence slope change in test [1] is 74.2% (active). Moreover, the call in test [2] was inactive.

As to `NS(=O)(=O)c1cc2c(cc1Cl)NC=NS2(=O)=O`, the result in test [2] and in test [3] was inactive.

On to `O=S(=O)(O)CCS`, for which the fluorescence slope change in test [1] was 5.5% (inactive). For the same compound, in test [4], the parasite load remaining is 51.7% (inactive) and 115% (inactive) and 24.6% (inactive). In addition, the viability in test [4] was 104% and 70.5% and 96.3%. In addition, the compound was called inactive in test [2] and in test [3].

By viability is commonly meant a read-out of living cells in per cent, often relative to untreated cells.
